D1 antag: Antagonist of Human D 1 Dopamine Receptor: qHTS; HEK293 TREx D1 cells, calcium flux, dopamine EC80; active compounds read low; activity change, negative = inhibition, % at 10 µM; 360,000 tested, 3.2% active; AID 504652, 2011; in the data active = activity change below about -30%; also: % is scaled to controls: 0 for no effect and ±100 for the full control effect
Target sequence (P21728 whole entry, looked up): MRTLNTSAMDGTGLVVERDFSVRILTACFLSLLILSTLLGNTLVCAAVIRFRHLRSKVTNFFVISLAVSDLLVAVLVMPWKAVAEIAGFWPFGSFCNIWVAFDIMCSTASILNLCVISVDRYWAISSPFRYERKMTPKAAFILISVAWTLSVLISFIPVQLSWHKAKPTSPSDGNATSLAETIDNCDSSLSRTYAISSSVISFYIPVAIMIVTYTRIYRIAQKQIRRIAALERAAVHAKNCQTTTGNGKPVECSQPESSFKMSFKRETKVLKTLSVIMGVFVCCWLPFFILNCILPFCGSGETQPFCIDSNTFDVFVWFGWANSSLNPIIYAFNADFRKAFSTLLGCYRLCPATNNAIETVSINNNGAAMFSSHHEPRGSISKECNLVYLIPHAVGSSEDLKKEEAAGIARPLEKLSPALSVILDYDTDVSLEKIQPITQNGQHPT
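Inducible Hek293 Trex D1 cells (tetracycline, overnight, 30 C). Calcium dye 30–90 min RT. Antagonist mode: EC80 dopamine added after 180 s compound read.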
D1 potentiator: Potentiators of Human D1 Dopamine Receptor: qHTS | D(1A) dopamine receptor (Homo sapiens), P21728 | HEK293 TREx D1 cells, calcium flux, dopamine EC20 potentiation | potentiation, % at 10 µM | 360,000 tested, 0.036% active; in the data active = potentiation above about 30%; also: 0% is about no effect
D1 agonist: Allosteric Agonists of the Human D1 Dopamine Receptor: qHTS; AID 504660, 2011; 360,000 tested, 1% active; activation, % at 2 µM; HEK293 T-REx D1 cells, calcium flux, agonist mode; also: 0% is about no effect
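Inducible HEK293 T-REx D1 cells, force-coupled to calcium signalling, were plated at 4000 cells/well with tetracycline and held overnight at 30 C. After no-wash calcium dye loading, compound-evoked calcium rise over 180 s flagged agonists.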
GRP78 ERSR act: qHTS for Inducers of the Endoplasmic Reticulum Stress Response (ERSR) in Human Glioma: qHTS. U87-MG GRP78 promoter luciferase reporter, 16 h. Potency, µM, without a hit: top-dose activation, hits mostly activators. 420,000 tested, 0.02% active. AID 602332, 2012; active = well fitted activation curve with a large enough effect; inconclusive = small, poorly fitted or top-dose-only effect; inactive = no such curve, though single readings can be large or run the other way; also: potency is read from the fitted curve at half-maximal effect; series mostly up to about 76 µM; % of control where 0% means no effect; nearly all actives have a fitted effect of over 35% in size
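Stably transfected U87-MG human glioma cells carrying a GRP78-based luminescent sensor were seeded at 1000 cells/well, pin-dosed with compounds and incubated 16 h. Luciferase reagent was then added, and end-point luminescence was read after 10 min at room temperature.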
TRHR enhancer: qHTS for Small Molecule Agonists and Allosteric Enhancers of Human TRH Receptor: Primary Screen for Enhancers. AID 493056, 2011. 360,000 tested, 0.66% active. enhancement, % at 2 µM. TRHR cells, fluo-8 calcium fluorescence, EC20 TRH enhancement; in the data active = enhancement above about 30%; also: 0% is about no effect
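Enhancer read-out: after compound pinning and an initial kinetic agonist-mode read, an EC20 of TRH (10 nM final) was injected and fluo-8 calcium signal (Ex 480/Em 530) followed at 1 s/cycle for 100 cycles in TRHR-expressing cells.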
TRHR ag: qHTS for Small Molecule Agonists and Allosteric Enhancers of Human TRH Receptor: Primary Screen for Agonists; AID 493084, 2011; TRHR cells, calcium flux fluo-8, FDSS agonist mode; activation, % at 2 µM; 360,000 tested, 0.18% active; Thyrotropin-releasing hormone receptor (Homo sapiens), P34981; also: 0% is about no effect
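In this calcium-flux screen, cells bearing human TRHR are dye-loaded with fluo-8, baselined for 10 cycles, then exposed to library compounds; positive kinetic calcium responses during the agonist phase mark hits, with TRH as control.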
* hit, by the source's call; ? = inconclusive; · = not tested or not shown. This is a sample that favours compounds with a hit; in the whole collection about 4% have one here. Rule as the data show it, unless noted: active = activation above about 30%; inactive = the rest.

SMILES	D1 antag	D1 potentiator	D1 agonist	GRP78 ERSR act	TRHR enhancer	TRHR ag
N=C(N)SCc1cn(-c2ccccc2)nc1-c1ccc(Br)cc1	56	7	20	-16%	1	1
CN1CCN(S(=O)(=O)c2ccc(NC(=S)NC(=O)C3CCCC3)cc2)CC1	-45*	-6	0	0%	9	0
Cc1ccc(Nc2nc(CSc3nnnn3-c3ccccc3)cs2)cc1	5	-3	1	-5%	-2	0
O=C(CSc1nc2ccccc2s1)N1c2ccccc2Sc2ccc(Cl)cc21	-49*	-10	2	-3%	-2	1
Cc1nn2c(N3CCN(C(=O)c4ccco4)CC3)cc(C(C)(C)C)nc2c1-c1ccccc1	10	-1	2	3%	-1	-1
Nc1ccc(N2C(=O)c3ccccc3C2=O)c(Cl)c1	-46*	-3	-1	-4%	15	-1
O=Cc1cn(-c2ccccc2)nc1-c1ccc(F)cc1	-12	-4	1	-1%	2	-1
Cc1cc(N/N=C/c2ccc(Cl)cc2Cl)nc(NCc2ccccc2)n1	-48*	-4	16	-4%	19	-1
Cc1cccc(Cn2c(CNS(=O)(=O)c3ccc(Cl)s3)nc3cccnc32)c1	9	-4	1	-2%	2	0
COc1cc(/C=C2\C(C)=C(C#N)c3nc(N)c(C#N)c(C)c32)ccc1OCC(=O)O	-57*	-4	4	0%	-7	2
c1ccc(-c2cnnc(N3CCCCC3)n2)cc1	6	-5	3	1%	2	0
CC1(C)CC(NC(=O)C(c2ccccc2)c2ccccc2)CC(C)(C)N1	-32*	-1	2	-5%	-6	0
CC(NC(=O)Cn1nc(C(F)(F)F)c2c1CCC2)c1ccccc1 (configuration not stated)	11	6	0	-4%	-2	3
CCCCc1cc(=O)oc2c(C)c(OCC(=O)N3CCC(C(=O)O)(c4ccccc4)CC3)ccc12	-5	-1	1	4%	2	0
Cc1cccc(OCCN2C(=O)c3ccccc3C2=O)c1	·	-4	-2	3%	2	0
COc1ccc(CNC2CCSc3ccccc32)cc1OC (configuration not stated)	-32*	-3	2	-4%	-26	0
COc1ccc(N2Cc3cccc(C(=O)N4CCOCC4)c3C2=O)cc1	-4	-2	2	1%	19	1
NS(=O)(=O)c1ccc(CCNC(=O)c2ccc(C#CC3(O)CCCCC3)cc2)cc1	-5	-4	2	-8%	1	1
COc1cc(OC)cc(C(=O)NC(c2ccccc2)c2ccccc2)c1	-7	1	13	-3%	1	0
O=[N+]([O-])c1ccccc1OCC(O)CN1CCN(CC(O)COc2ccccc2[N+](=O)[O-])CC1 (configuration not stated)	-46*	0	9	-1%	4	0
O=C(COC(=O)c1ccc(O)cc1O)Nc1ccc2ccccc2c1	-37*	-3	5	21%	-6	0
CCC(=O)N1c2ccccc2NC2=C(C(=O)CC(c3ccco3)C2)C1c1ccco1 (configuration not stated)	-1	-5	0	-4%	16	0
CC(C)Cn1c(-c2ccco2)nc2c(c(=O)c3ccccc3n2C)c1=O	-17	-5	6	·	-10	6
COC(=O)CSc1ccsc1C(=O)O	2	-3	3	-5%	-5	1
Cn1c(SCC(=O)c2cc(Cl)c(Cl)s2)nnc1-c1ccco1	-68*	-1	-1	6%	10	0
SMILES	D1 antag	D1 potentiator	D1 agonist	GRP78 ERSR act	TRHR enhancer	TRHR ag
O=C(NCC(c1cccnc1)N1CCc2ccccc21)c1cccc(Br)c1 (configuration not stated)	7	-3	4	-1%	-6	0
COc1ncnc(OC)c1S(=O)(=O)Nc1ccc(C(F)(F)F)cc1	-31*	-7	0	-3%	-3	-1
Cc1cc(C)cc(NC(=O)OCCN2CCN(Cc3ccccc3)CCC2=O)c1	-32*	-6	-4	-3%	-4	0
CCOC(=O)c1cnc2ccccc2c1NCc1ccco1	-39*	-14	5	-1%	7	3
COc1cc(OC)c(NC(=O)C2CCCN(c3ncnc4c3nc3n4CCCCC3)C2)cc1Cl (configuration not stated)	-23	1	0	-6%	33*	-1
O=C1NCCCC1C(=O)N1CCCCC1 (configuration not stated)	14	-1	1	-1%	3	0
CCC(C(=O)Nc1ccc(C(=O)N2CCCC2)cc1)c1ccccc1 (configuration not stated)	4	-6	37*	9%	3	4
Cc1cc2ccccn2c1C(C[N+](=O)[O-])c1ccc(N(C)C)cc1 (configuration not stated)	1	-2	42*	-1%	5	11
COC(=O)[C@@H](NC(=O)Nc1ccc2c(c1)OCCO2)C(C)C	-13	-4	2	0%	-2	0
CN1C(=O)/C(=C\c2ccc(N(C)C)cc2)OC1=S	-66*	-6	523*	2%	8	203*
COc1ccccc1N1CCN(CC(=O)c2ccc(F)cc2)CC1	-8	1	1	-2%	4	0
CN(C)S(=O)(=O)c1ccc(NC(=O)c2ccc3ncsc3c2)cc1	7	-3	2	-2%	3	0
COc1cc(-c2cc(N)n(S(=O)(=O)c3ccc(F)cc3)n2)cc(OC)c1OC	1	-4	0	-2%	3	0
Cn1c(N)c(C(=O)COC(=O)c2ccc(Cl)c(S(=O)(=O)N3CCCCC3)c2)c(=O)n(C)c1=O	-6	1	9	-5%	0	0
O=C(N/N=C/c1ccncc1)c1cc2c(ccc3ccccc32)o1	-32*	0	2	-4%	-10	-1
CCCCN(C(=O)c1cccc(S(=O)(=O)N2CCCC2)c1)c1c(N)n(CCC)c(=O)[nH]c1=O	12	-7	2	-4%	-1	0
Cc1cc(C)c(C#N)c(SCCN2CCOCC2)n1	-31*	-3	0	-4%	-3	0

Compound activity as filed in PubChem BioAssay.
